Measured values published in PubChem BioAssay (NCATS).
Results filed as inconclusive are left out. Values without a mark were called inactive. Calls of active or inactive are those of the source. Calls come from the whole dose curve; as a rule, active = well fitted inhibition curve with a large enough effect; inconclusive = small, poorly fitted or top-dose-only effect; inactive = no such curve, though single readings can be large or run the other way.

target: Tumor susceptibility gene 101 protein (Homo sapiens) (UniProt Q99816); assay: qHTS Assay for Iinhibitors of HIV-1 Budding by Blocking the Interaction of PTAP/TSG101: Hit Validation (AID 651600); settings: PTAP peptide/TSG101 UEV interaction, biochemical assay; series mostly up to 57.5 µM; activity change, negative = inhibition: at the top concentration; note: nearly all actives have a fitted effect of over 70% in size
Sequence (Q99816 whole entry, looked up, the tested form may be a part): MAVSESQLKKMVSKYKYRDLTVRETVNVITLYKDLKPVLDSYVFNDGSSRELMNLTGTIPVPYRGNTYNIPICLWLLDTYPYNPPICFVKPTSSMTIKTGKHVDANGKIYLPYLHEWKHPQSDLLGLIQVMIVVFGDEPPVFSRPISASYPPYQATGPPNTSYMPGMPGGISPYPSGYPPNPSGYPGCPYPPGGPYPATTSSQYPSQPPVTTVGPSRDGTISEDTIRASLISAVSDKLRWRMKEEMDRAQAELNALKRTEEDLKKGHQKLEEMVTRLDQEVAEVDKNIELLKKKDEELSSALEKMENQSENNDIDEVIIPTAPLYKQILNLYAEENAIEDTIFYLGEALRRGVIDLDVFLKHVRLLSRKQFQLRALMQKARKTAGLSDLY
Outline: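 FITC-PTAP peptide (50 nM final) binding to Tsg101 binding domain (10 uM final) was measured by polarization after 20 min at r.t. with compounds, in 10 mM HEPES pH 7.5 buffer with 0.15 M NaCl and 0.01% Tween 20.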
% is set by controls: 0 for no effect and ±100 for the full control effect; potency is the fitted concentration of half-maximal effect.

SMILES	activity change, negative = inhibition [%]	Potency
N#Cc1c(SCC(=O)Nc2nc3ccc(Br)cc3s2)sc2c(O)cc(=O)[nH]c12	-21.8	
O=C1Nc2ccc(F)cc2C12Nc1ccccc1-c1nnc(SCc3ccccc3F)nc1O2 (centres undefined)	-3.84	
S=C(Nc1ccc(N2CCOCC2)cc1)Nc1ccc2nc(-c3ccco3)c(-c3ccco3)nc2c1		32.6 µM (active)
COc1ccccc1N1C(C)=CC(=C(C#N)c2nc3ccccc3s2)C=C1C		25.9 µM (active)
CCOC(=O)Cn1c(=O)c(-c2cc(Br)ccc2N)nc2ccccc21	9.69	
COc1cc(OC)c(N(C)C(=O)c2sc3nc4n(c(=O)c3c2C)CCCC4)cc1Cl	-8.9	
Cc1ccc(C2C=C(c3ccc(Cl)cc3)Nc3nc(NS(=O)(=O)c4ccccc4)nn32)cc1 (centres undefined)	-9.68	
Cc1cc[n+](-c2[nH]c(=O)sc2/C=N/N=C(\[O-])c2ccccc2)cc1C		10.3 µM (active)
CCN(CC)c1ccc2cc(NC(=O)CCC(=O)O)c(=O)oc2c1		18.3 µM (active)
Cn1cc(/C=C2\SC(=S)N(NC(=O)c3ccccc3)C2=O)c2ccccc21	11.4	
CC(C)c1nnc(N2C(=O)C(O)=C(C(=O)c3cccs3)C2c2ccccc2)s1 (centres undefined)		8.19 µM (active)
O=[N+]([O-])c1cc(Cl)cc(/C=N/NC(=S)Nc2ccc(S(=O)(=O)N3CCOCC3)cc2)c1O	-9.43	
COC(=O)c1c(NC(=O)CC2Nc3cc(C)c(C)cc3NC2=O)sc(C)c1C (centres undefined)	4.67	
O=C(NCc1cccc(F)c1)c1cccc2c1C(=O)c1ccc(N3CCC(Cc4ccccc4)CC3)cc1S2(=O)=O		10.3 µM (active)
CC(C)(C)C(=O)c1sc2nc(-c3cccs3)cc(C(F)(F)F)c2c1N	11.5	
O=[N+]([O-])c1cc(Br)cc(/C=N/n2cnnc2)c1O	-16.4	
Nc1cccc(N2C(=O)c3cccc4c(N)ccc(c34)C2=O)c1		4.11 µM (active)
COCCNC(=S)N/N=C/c1c2ccccc2cc2ccccc12	8.48	
N#CC(C(=O)NC1CC1)c1nc2ccccc2nc1N1CCCC1 (centres undefined)	12.8	
Nc1c(C(=O)C2CC2)sc2nc(-c3ccccc3)cc(C(F)(F)F)c12	-11.5	

SMILES	activity change, negative = inhibition [%]	Potency
O=C(NCc1cccc(F)c1)c1cccc2c1C(=O)c1ccc(N3CCCC3)cc1S2(=O)=O	-8.13	
O=C1C=CC(=O)c2c(O)c(CO)c(CO)c(O)c21	-1.11	
O=[n+]1c2c(n([O-])c3cc(F)c(N4CCCC4)cc31)CCC2		13 µM (active)
COc1ccc(OC)c(/C=C(\C#N)c2nc(-c3ccc(F)cc3)cs2)c1	-0.321	
CCCN1C(=O)/C(=C/C=C2\N(CC)c3ccccc3C2(C)C)SC1=S		29.1 µM (active)
C/C(N)=C(/C#N)C(=O)CSc1ncnc2ccccc12	7.4	
CCN(CC)C(=O)[C@H]1CC(CC(=O)NCc2cccc(C(F)(F)F)c2)C(=O)N2CCc3c([nH]c4ccc(OC)cc34)[C@]12C (some centres undefined)	-1.5	
CC1=CC(=C(C#N)c2nc3ccccc3s2)C=C(C)N1c1ccc(F)cc1		18.3 µM (active)
Cc1cc(C)n2nc3nc4c(cc3c2n1)CCCC4	-6.06	
O=c1[nH]c(=O)n(-c2cc(Br)c(O)c(Br)c2)cc1Br	-14.2	
COc1ccc(CNS(=O)(=O)c2cc3c(cc2Cl)N(C(C)=O)CCO3)cc1	-1.31	
O=C(NCc1cccc(C(F)(F)F)c1)c1cccc2c1C(=O)c1ccc(N3CCC(Cc4ccccc4)CC3)cc1S2(=O)=O		14.6 µM (active)
COc1cccc2c1C(=O)c1c(O)c3c(c(O)c1C2=O)C[C@](O)(C(C)=O)C[C@H]3O[C@@H]1C[C@@H](N)[C@@H](O)[C@@H](C)O1		14.6 µM (active)
CC[C@@]1(C(=O)OC)N[C@H](CN(C)C(=O)c2ccc(C)cc2)[C@@H]2C(=O)N(Cc3ccccc3)C(=O)[C@@H]21	6.11	
Cc1ccccc1-n1c(SCc2c(C)noc2C)nnc1-c1cccnc1	-25.5	
CC1(C)CC(=O)C2=C(C1)OC(N)=C(C#N)[C@@H]2c1ccccc1[N+](=O)[O-]	-10.1	
COc1ccc(-n2nc(C(=O)Nc3ccc(OC)c(OC)c3)c3c4ccccc4n(C)c3c2=O)cc1	7.24	
Oc1oc(-c2ccccc2)nc1C=Nc1cccc2ccccc12	4.31	
Brc1ccc(C2=CC(c3ccco3)n3ncnc3N2)cc1 (centres undefined)	-0.541	
